# Results as given in PubChem BioAssay (Tox21).
# Inconclusive results are not listed. Unmarked numbers belong to inactive results. Calls of active or inactive are those of the source. The call rests on the fitted dose curve; in most records, active means well fitted cell-killing curve with a large enough effect in the repeat runs; inconclusive means weak or mixed curves, or effect the other way; inactive means flat fitted curve, though single readings scatter.
# Test: qHTS assay to identify small molecule agonists of the estrogen receptor beta (ER-beta) signaling pathway - cell viability counter screen (AID 1259380); further: nearly all actives have a fitted effect of over 30% in size
# Conditions: ER-beta-bla HEK293T viability, CellTiter-Glo luminescence, 16 h; series mostly up to 92.4 µM; activity change, negative = cytotoxicity: at the top concentration
# Description: National Center for Advancing Translational Sciences [NCATS]
# NIH Chemical Genomics Center [NCGC]
# U.S. Environmental Protection Agency [EPA]
# National Institutes of Environmental Health Sciences [NIEHS]
# National Toxicology Program [NTP]
# U.S. Food and Drug Administration [FDA]
# Estrogen receptor (ER), a nuclear hormone receptor, plays an important role in development, metabolic homeostasis and reproduction. Two subtypes of ER, ER-alpha and ER-beta, have similar expression patterns with some uniqueness in both types. Endocrine disrupting chemicals (EDCs) and their interactions with steroid hormone receptors like ER causes disruption of normal endocrine function. To identify the compounds that activate ER signaling, an ER beta-UAS-bla GripTite cell line (Life Technologies, Madison, WI, USA) containing a beta-lactamase reporter gene under the control of an UAS response element was used to screen Tox21 10K compound library. The cytotoxicity of the Tox21 compound library against the ER-beta-bla cell line was tested in parallel by measuring the cell viability using CellTiter-Glo assay in the same wells.
# Tox21 Assay Protocol Summary:
# ER-beta-UAS-bla HEK293T cells were dispensed at 2,000 cells/5 uL of assay medium containing 2% charcoal stripped FBS per well into black wall/clear-bottom 1536-well plates using a Multidrop Combi (ThermoFisher Scientific, Waltham, MA) dispenser. After the assay plates were incubated at a 37C and 5% CO2 for 6 hr, 23 nL of compounds dissolved in DMSO, positive controls or DMSO only was transferred to the assay plate by a Pintool station (Kalypsys, San Diego, CA). The plates were incubated at 37C and 5% CO2 for 16 hr. Then 1 uL of LiveBLAzerTM B/G FRET substrate was added using a BioRAPTR FRD (Flying Reagent Dispenser, Aurora Discovery, San Diego, CA) and then the plates were incubated at room temperature for 2 hours, and fluorescence intensity was measured by an Envision plate reader (PerkinElmer, Shelton, CT). For cell viability readout that measures cytotoxicity, 4 uL/well of CellTiter-Glo reagent was added into the assay plates using a FRD. After 30 min incubation at room temperature, the luminescence intensity in the plates was measured using a ViewLux (PerkinElmer) plate reader.
# On the % scale 0 is the no-effect control and ±100 the full control effect; potency means the concentration at half of the fitted maximal effect.
Structure (SMILES),"activity change, negative = cytotoxicity",Potency
CCOC(=O)[C@@H](C)Oc1ccc(Oc2nc3ccc(Cl)cc3o2)cc1,8.77%,–
CCC(C(=O)OCCOCCN(CC)CC)c1ccccc1 (stereo not given),-9.6% [at 42.5 µM],–
COC(OC)(C(=O)c1ccccc1)c1ccccc1,1.78%,–
CO[C@@]12[C@H](COC(N)=O)C3=C(C(=O)C(C)=C(N)C3=O)N1C[C@@H]1N[C@@H]12,-1.04% [at 42.5 µM],–
CCCCCCCCCCCC[N+](C)(C)CC(=O)[O-],–,24.3 µM (active)
CCOCCn1c(C2CCN(CCc3ccc(C(C)(C)C(=O)O)cc3)CC2)nc2ccccc21,1.81% [at 42.5 µM],–
CC(C)(CCl)c1ccccc1,-0.158%,–
CCC1(C)CC(=O)NC1=O (stereo not given),4.82% [at 42.5 µM],–
C[Si]1(C)O[Si](C)(C)O[Si](C)(C)O1,0.0223%,–
[O]=[Bi],4.86% [at 8.39 µM],–
CC1CC(O)CC(C)(C)C1 (stereo not given),-2.96%,–
c1cnc2c(n1)CCCC2,0.444%,–
O=C1OCCN1/N=C/c1ccc([N+](=O)[O-])o1,0.417% [at 42.5 µM],–
O=C(O)Cc1ccc(-c2ccccc2)cc1,-4.5% [at 42.5 µM],–
CCCCCCCCCCCCCCC[C@H](O)[C@@H](N)CO,3.92% [at 42.5 µM],–
OCCSc1ccccc1,–,19.3 µM (active)
CC(=O)[C@H]1CC[C@H]2[C@@H]3C[C@H](C)C4=CC(=O)CC[C@]4(C)[C@H]3[C@@H](O)C[C@]12C,-3.61% [at 42.5 µM],–
CCOc1cc(N)c(Cl)cc1C(=O)NCC1CN(Cc2ccc(F)cc2)CCO1 (stereo not given),–,2.37 µM (active)
CC[C@H](NC(=O)c1cc(F)ccc1NS(=O)(=O)c1cccc2cccnc12)c1ccccc1,–,18.3 µM (active)
O=C(CCCCCCCCC#CI)Oc1ccccc1,3.01% [at 42.5 µM],–

Structure (SMILES),"activity change, negative = cytotoxicity",Potency
Nc1ccc(S(=O)(=O)O)cc1,-1.59%,–
CC(C)c1nnc2ccc(-c3ocnc3-c3cc(F)ccc3F)cn12,0.893%,–
CC(CCc1ccc2c(c1)OCO2)NN (stereo not given),1% [at 42.5 µM],–
CCOC(=O)OCC,2.04%,–
c1cc[c]([Bi]([c]2ccccc2)[c]2ccccc2)cc1,-11%,–
CC(=O)CC(c1ccc([N+](=O)[O-])cc1)c1c(O)c2ccccc2oc1=O (stereo not given),1.44% [at 42.5 µM],–
CC1=C(C=O)C(C)(C)CCC1,4.55%,–
CN1CCCN=C1/C=C/c1cccs1,4.92% [at 42.5 µM],–
CC1(C)O[C@@H]2C[C@H]3[C@@H]4CCC5=CC(=O)C=C[C@]5(C)[C@H]4[C@@H](O)C[C@]3(C)[C@]2(C(=O)CO)O1,-7.92% [at 42.5 µM],–
CCCOC(=O)c1ccc(C(=O)OCCC)nc1,3%,–
CCCOCCOCCO,10.8%,–
CCCCCCCCCCCCCCCCBr,2.84% [at 19 µM],–
C=CC(=C)CCCC(C)(C)OC(C)=O,-0.231%,–
CN1CCN(CCCN2c3ccccc3Sc3ccc(S(=O)(=O)N(C)C)cc32)CC1,–,23.7 µM (active)
COc1ccc(C(=O)c2cccc(O)c2)c(OC)c1,-0.98%,–
NC(=O)Nc1ccc(Cl)c(Cl)c1,-18.7%,–
Cc1cc(S(=O)(=O)O)ccc1N=Nc1c(O)ccc2ccccc12,-1.68%,–
Cc1nc2ccccc2s1,0.184%,–
CC(C)C(=O)O,2.95%,–
CO[C@H]1O[C@H](CO)[C@@H](O)[C@H](O)[C@H]1O,1.49%,–
